# Assay outcomes: PubChem BioAssay, National Center for Advancing Translational Sciences (NCATS)
# An excerpt weighted towards active compounds, which were near 21% of everything screened.
# DRD3 agonist = agonists of human D3 dopamine receptor; D3R DiscoveRx beta-arrestin cells, luminescence, 90 min; max activation, %; hit rate 0.58% among 410,000; in the data active means max activation above about 30%; further: 0% is about no effect
#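 Cells at 1500/well, incubated overnight, then treated with pinned compounds (dopamine as control) for 90 min at 37 degrees C. DiscoveRx reagent added for 30 - 60 minutes at room temperature; luminescence read.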
# IL-1B inflam inh = inhibitors of inflammasome signaling (IL-1 beta secretion) | THP-1 LPS/ATP IL-1B secretion, AlphaLISA, 16 h; hits give low values | activity change, % at 57.5 µM | hit rate 4.7% among 360,000 | AID 743279; in the data active means activity change below about -50%; inconclusive means mostly about -30% to -49%; further: on the % scale 0 is the no-effect control and ±100 the full control effect
#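 Secreted IL-1B measured by AlphaLISA bead assay after 16 h compound exposure of THP-1 cells; compounds (final up to 57.5 uM) added 1 h before LPS (250 ng/mL) and ATP (1.25 mM) stimulation; lower signal means less secretion.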
# TDP1 cell CPT = growth inhibition of DT40 Tdp1-/-;hTDP1 cells with camptothecin (screen for TDP1 inhibitors); chicken DT40 Tdp1-/-;hTDP1 cells + 20 nM CPT, ATP luminescence, 48 h; Potency, µM (doses to about 46.2 µM), without a hit: at the highest dose activity change, negative = growth inhibition, hits mostly inhibitors; hit rate 12% among 420,000; AID 686979; further: potency means the concentration at half of the fitted maximal effect; on the % scale 0 is the no-effect control and ±100 the full control effect; nearly all actives have a fitted effect of over 55% in size
#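 Chicken DT40 Tdp1-/- cells stably complemented with human TDP1 were seeded at 400 cells/well in medium containing 20 nM camptothecin, exposed to pin-transferred compounds, and grown at 37 °C for at least 48 hr. Viability was read as ATP luminescence.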
# D3 antag = antagonists of human D3 dopamine receptor | P35462 | D3R cells, DiscoveRx beta-arrestin luminescence, antagonist mode; hits give low values | max response, negative = inhibition, % | hit rate 2.5% among 360,000 | AID 652054; in the data active means max response below about -50%; inconclusive means no clear call, values can overlap the other calls; further: on the % scale 0 is the no-effect control and ±100 the full control effect
#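 Cells expressing the human receptor were seeded at 1500 cells/well, incubated overnight at 37 degrees C in 5% CO2, then exposed to library compounds with dopamine controls for 90 minutes at 37 degrees C before luminescent detection.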
# TDP1 cell noCPT = qHTS for Inhibitors of human tyrosyl-DNA phosphodiesterase 1 (TDP1): qHTS in cells in absence of CPT; Potency, µM (series often up to 46.2 µM), for the others: at the highest dose activity change, negative = growth inhibition, actives largely listed as inhibitors; DT40 Tdp1-/- hTDP1 cells, no CPT, ATP luminescence, 48 h; hit rate 15% among 420,000; further: potency means the concentration at half of the fitted maximal effect; on the % scale 0 is the no-effect control and ±100 the full control effect; nearly all actives have a fitted effect of over 55% in size
#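 DT40 Tdp1-/-;hTDP1 cells, no CPT (DMSO vehicle only), 400 cells/well; compounds pin-transferred; ≥48 hr, 37 °C; CellTiter-Glo 30 min RT dark, luminescence read.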
# ClpP mod = qHTS Assay for Activators of ClpP. ATP-dependent Clp protease proteolytic subunit (Bacillus subtilis (strain 168)), P80244. purified B. subtilis ClpP, FRET peptide cleavage, 20 min. Potency, µM (doses to about 57.5 µM), for the others: at the top dose activity change, negative = active. hit rate 1.9% among 340,000; active means well fitted falling curve with a large enough effect; inconclusive means small, poorly fitted or top-dose-only effect; inactive means no such curve, though single readings can be large or run the other way; further: potency means the concentration at half of the fitted maximal effect; the source files actives as falling curves though it sought activators and does not explain the sign; nearly all actives have a fitted effect of over 65% in size
# Target sequence (P80244 whole entry, looked up): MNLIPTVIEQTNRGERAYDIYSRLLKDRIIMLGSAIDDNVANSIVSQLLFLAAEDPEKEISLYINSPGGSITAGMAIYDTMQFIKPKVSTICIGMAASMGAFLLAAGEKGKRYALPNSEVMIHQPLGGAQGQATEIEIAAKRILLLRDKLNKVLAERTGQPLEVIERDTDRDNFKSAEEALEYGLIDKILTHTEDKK
#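 Buffer: 100 mM Tris/HCl pH8, 100 mM KCl, 0.05% low protease BSA, 2.5% glycerol, 0.01% Tween-20. ClpP 10 microg/mL final; 20 min RT; delta FRET normalized to ADEP and DMSO controls.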
# * marks the source's active call; other numbers are inactive results; ? = inconclusive; · = no result given; ! = not active in a repeat. Unless noted, the call rests on the fitted dose curve; in most records, active means well fitted inhibition curve with a large enough effect; inconclusive means small, poorly fitted or top-dose-only effect; inactive means flat fitted curve, though single readings scatter.
SMILES,DRD3 agonist,IL-1B inflam inh,TDP1 cell CPT,D3 antag,TDP1 cell noCPT,ClpP mod
CC1Cc2ccccc2N1C(=O)CSc1ncccn1 (configuration not stated),-10,-16,0%,-24,-21%,·
CCn1c(=O)c(C(=O)CN2CCN(Cc3ccc4c(c3)OCO4)CC2)c(N)n(Cc2ccccc2)c1=O,-1,?,?,0,?,·
Nc1nc(NCc2cccc(Cl)c2)c2[nH]cnc2n1,·,·,?,·,?,-1%
C/C(=C\C(=O)c1ccc(Br)cc1)NNC(=O)c1ccccc1,5,46,?,2,18µM*,1%
Cc1cc(C)c(OCC(=O)OCC(=O)NCc2cccs2)c(C)c1,-3,-6,-6%,-3,2%,-3%
CCN(C(=O)c1ccc2c(c1)OCO2)C1CCS(=O)(=O)C1 (configuration not stated),2,6,0%,8,19%,0%
CN(c1ccccc1)S(=O)(=O)c1cccc(NC(=O)CN2CCCc3ccccc32)c1,0,-28,?,14,18µM*,·
O=C(CS(=O)(=O)Cc1ccccc1)NCc1ccco1,0,10,-11%,-15,0%,·
COc1cc2oc(=O)cc(-c3ccc(-c4ccc(OC(F)(F)F)cc4)cc3)c2c(OC)c1OC,4,63,16µM*,0,12µM*,-2%
O=c1c(-c2ccccc2)coc2c(CN3CCCC3)c(O)ccc12,4,-6,-15%,-2,-15%,28µM*
O=C1Nc2cc(C(=O)N3CCOCC3)ccc2S/C1=C/c1ccccc1F,7,-20,16µM*,14,?,39%
N#C/C(=C\c1cccc2ccccc12)c1nn(-c2ccccc2)c(N)c1C#N,2,32,?,13,?,8%
COc1ccccc1NC(=O)c1sc2nc(C)c(C(=O)Nc3ccc(C)cc3C)c(-c3ccccc3Cl)c2c1N,13,·,3%,·,-10%,-28%
COc1ccc(C(C(=O)Nc2ccc(C(C)C)cc2)N(C)C(=O)Cc2cccs2)cc1 (configuration not stated),-12,·,?,·,?,0%
CCOC(=O)c1c(NC(C)=O)sc2c1CCC(C=NCCCN(CC)CC)=C2Sc1ccccc1,2,-97*,15µM*,-66*,13µM*,-9%
Cn1c2c(c(=O)n(C)c1=O)C(c1ccc(F)cc1)C(C#N)=C(N)O2 (configuration not stated),-10,-69*,13%,-6,3%,·
COc1ccc(C)cc1NC(=O)N1CCCn2nc(C)cc21,3,·,?,·,-28%,-2%
CC(=O)c1c(C)[nH]c(C(=O)OCC(=O)Nc2ccc(Cl)cc2[N+](=O)[O-])c1C,1,28,3.7µM*,19,1.8µM*,1%
CCOC(=O)CC(=O)CSc1nc(CC)c(C)cc1C#N,7,-6,?,-1,13µM*,·
Cc1onc(-c2ccccc2)c1C(=O)OCC(=O)N(CC(C)C)c1c(N)n(Cc2ccccc2)c(=O)[nH]c1=O,3,-3,3%,19,-7%,1%
Cc1nc2c(c(C)nn2C(C)(C)C)c(C)c1CCC(=O)Nc1ccc(F)cc1,0,·,?,·,-23%,-9%
O=C(Nc1cccc(C(F)(F)F)c1)c1cccc2c(-c3cccnc3)coc12,-6,?,?,77,?,-4%
CC(C)c1ccc(NC(=O)[C@H]2O[C@@H]3OC(C)(C)O[C@@H]3[C@H]3OC(C)(C)O[C@H]32)cc1,-6,·,5.2µM*,·,21µM*,1%
O=C(NC(NC(=S)Nc1c(Cl)cc(Cl)cc1Cl)C(Cl)(Cl)Cl)OCc1ccccc1 (configuration not stated),1,-58*,?,-76*,16µM*,-8%
